Bioassay records as filed in PubChem.
The list is not random: actives were taken first. Their share in the collection is about 32%.
CYP2C19 inhib – blocks human cytochrome P450 2C19 | 96,000 tested, 21% active | AID 778 | inhibition, % at 5 µM | CYP2C19 Supersomes, luciferin-H EGE luminescence, 30 min;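 active = CYP2C19 inhibition above a set limit at 5 µM in the primary screen, cut at about 50% in these data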;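 also: plate controls were negative control wells for no effect and 2.5 mM tranylcypromine positive control for full effect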
Target sequence (P33261 whole entry, looked up): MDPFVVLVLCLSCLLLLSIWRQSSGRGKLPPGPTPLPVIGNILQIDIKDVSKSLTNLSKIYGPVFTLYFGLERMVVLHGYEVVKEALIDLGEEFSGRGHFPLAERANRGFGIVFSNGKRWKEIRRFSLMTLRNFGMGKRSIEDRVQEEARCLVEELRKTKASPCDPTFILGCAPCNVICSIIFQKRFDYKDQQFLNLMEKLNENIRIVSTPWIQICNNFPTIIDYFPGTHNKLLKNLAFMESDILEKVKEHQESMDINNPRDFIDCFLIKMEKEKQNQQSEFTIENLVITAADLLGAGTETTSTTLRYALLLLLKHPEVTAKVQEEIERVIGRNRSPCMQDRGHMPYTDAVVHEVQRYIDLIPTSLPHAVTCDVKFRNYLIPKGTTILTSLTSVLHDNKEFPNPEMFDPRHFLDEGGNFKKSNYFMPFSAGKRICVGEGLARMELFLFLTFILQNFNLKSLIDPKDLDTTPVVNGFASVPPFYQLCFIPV
CYP2C9 act – increases human cytochrome P450 2C9 activity | AID 1024 | 96,000 tested, 1.4% active | activation factor at 5 µM | recombinant CYP2C9, luciferin-H conversion, luminescence; stronger effect = higher value; factor 1 = untreated enzyme, 0 = blocked;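 active = activation factor of 2 or more for CYP2C9 at a 5 µM dose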;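 also: 0 = sulfaphenazole-blocked wells and 1 = vehicle-only wells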
PostGolgi yeast – growth inhibition of a yeast mutant, post-Golgi transport screen. post-Golgi transport phenotypic cell assay. inhibition, % at 10 µM. 98,000 tested, 0.9% active. AID 739;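 also: yeast cells grown in 1536-well plates; yeast grown about 18 h at 30C before absorbance read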
CYP2C19 act – activators of human cytochrome P450 2C19; activation factor at 5 µM; P33261; 96,000 tested, under 10 active; recombinant CYP2C19, luciferin-H EGE luminescence; stronger effect = higher value; 0 = fully inhibited enzyme, 1 = untreated enzyme;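 active = activation factor of at least 2 at 5 µM in the primary screen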;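 also: 0 = wells with 2.5 mM tranylcypromine and 1 = vehicle-only wells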
CYP2C9 inh – inhibitors of human CYP2C9 | 96,000 tested, 20% active | P11712 | CYP2C9 Supersomes, luciferin-H conversion, luminescence | inhibition, % at 5 µM;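 active = blocking of liver enzyme CYP2C9 beyond about 50% at 5 µM, limit read from the data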
PostGolgi ctrl – yeast control strain growth, post-Golgi counter-screen | efflux-deficient yeast background strain, growth absorbance A615, 16 h | inhibition, % at 10 µM | 98,000 tested, 5% active
The depositor's hits bear a star. Rule as the data show it, unless noted: active = inhibition above about 30%; inactive = the rest.

For Cc1cc(=O)oc2ccc(OCC(=O)N3CCc4ccccc43)cc12 the results were CYP2C19 inhib 15, CYP2C9 act 0.3, PostGolgi yeast -1, CYP2C19 act 0.8, CYP2C9 inh 72* and PostGolgi ctrl 0.
Screening COc1ccc(NC(=O)/C(Cl)=C(/Cl)S(=O)(=O)Cc2ccc(C)cc2)cn1 returned CYP2C19 inhib 36, CYP2C9 act 0.5, PostGolgi yeast 97*, CYP2C19 act 0.6, CYP2C9 inh 53* and PostGolgi ctrl 84*.
Screening COc1ccc(-c2nc(CC(=O)O)cs2)cc1 returned CYP2C19 inhib -15, CYP2C9 act 1, PostGolgi yeast 10, CYP2C19 act 1.1, CYP2C9 inh -4 and PostGolgi ctrl 23.
Screening Cc1cc(C)c(C(=O)c2ccc(C(=O)N(C(C)C)C(C)C)cc2)c(C)c1 returned CYP2C19 inhib 86*, CYP2C9 act 0.2, PostGolgi yeast -1, CYP2C19 act 0.1, CYP2C9 inh 82* and PostGolgi ctrl 14.
CC(C)C(=O)Nc1ccc(Nc2ccccc2)cc1 was read as CYP2C19 inhib 55*, CYP2C9 act 0.4, PostGolgi yeast -3, CYP2C19 act 0.5, CYP2C9 inh 55* and PostGolgi ctrl -7.
For O=C(OCCN1C(=O)c2ccccc2C1=O)c1cc(S(=O)(=O)N2CCOCC2)ccc1Cl the results were CYP2C19 inhib 78*, CYP2C9 act 0.1, PostGolgi yeast -9, CYP2C19 act 0.2, CYP2C9 inh 86* and PostGolgi ctrl 6.
For COc1cc(OC)c(CN2CCCCCCC2)cc1Br the results were CYP2C19 inhib 37, CYP2C9 act 1, PostGolgi yeast 1, CYP2C19 act 0.6, CYP2C9 inh 0 and PostGolgi ctrl -4.
COc1cc2c(cc1OC)CN(C(=O)CSc1nc(N)c(C#N)cc1C#N)CC2 was read as CYP2C19 inhib -8, CYP2C9 act 0.9, PostGolgi yeast 6, CYP2C19 act 1.1, CYP2C9 inh 5 and PostGolgi ctrl 12.
Screening Cc1ccc(N(CC(=O)N2CCN(c3ccc(F)cc3)CC2)S(=O)(=O)c2c(C)nn(C)c2C)cc1 returned CYP2C19 inhib 85*, CYP2C9 act 1.6, PostGolgi yeast -5, CYP2C19 act 0.1, CYP2C9 inh -60 and PostGolgi ctrl 0.
`CCOc1ccccc1N(CC(=O)NC(C)(C)C)C(=O)Cn1nnc(-c2ccc(C)o2)n1` gave CYP2C19 inhib 32, CYP2C9 act 0.7, PostGolgi yeast -2, CYP2C19 act 0.7, CYP2C9 inh 25 and PostGolgi ctrl 7.
For CS(=O)(=O)N(CC(=O)NC1CCCC1)c1ccc2c(c1)OCCO2 the results were CYP2C19 inhib 21, CYP2C9 act 0.9, PostGolgi yeast -2, CYP2C19 act 0.8, CYP2C9 inh 9 and PostGolgi ctrl 4.
For S=C(NN=C1C2CC3CC(C2)CC1C3)Nc1ccccc1 the results were CYP2C19 inhib 7, CYP2C9 act 1, PostGolgi yeast 8, CYP2C19 act 0.9, CYP2C9 inh 3 and PostGolgi ctrl -8.
Screening COC(=O)c1sc2nc(-c3ccccc3)c3c(c2c1N)CCCC3 returned CYP2C19 inhib 3, CYP2C9 act 0.7, PostGolgi yeast 2, CYP2C19 act 1, CYP2C9 inh 32 and PostGolgi ctrl 5.
For Cc1noc(C)c1CSc1nnc2scc(-c3ccc(Cl)cc3)n12 the results were CYP2C19 inhib 8, CYP2C9 act 1.1, PostGolgi yeast 2, CYP2C19 act 0.9, CYP2C9 inh -11 and PostGolgi ctrl 1.
For N#Cc1c(NCc2ccccc2)ccnc1NCc1cccnc1 the results were CYP2C19 inhib 99*, CYP2C9 act 0.4, PostGolgi yeast 0, CYP2C19 act 0, CYP2C9 inh 56* and PostGolgi ctrl 10.
`O=C(Nc1ccc(NC(=O)c2ccc(S(=O)(=O)c3ccccc3)cc2)cc1)c1ccccc1` gave CYP2C19 inhib 10, CYP2C9 act 0.9, PostGolgi yeast 4, CYP2C19 act 0.9, CYP2C9 inh 8 and PostGolgi ctrl -2.
Screening Cc1ccc(CN2CCNC(=O)C2CC(=O)O)o1 (stereo not given) returned CYP2C19 inhib -9, CYP2C9 act 1.1, PostGolgi yeast 14, CYP2C19 act 1.1, CYP2C9 inh -11 and PostGolgi ctrl -8.
For COCCn1c(C)cc2c(c1=O)C(c1ccccc1F)C(C#N)=C(N)O2 (stereo not given) the results were CYP2C19 inhib 1, CYP2C9 act 0.9, PostGolgi yeast 4, CYP2C19 act 1, CYP2C9 inh 10 and PostGolgi ctrl -1.
`O=C(NCc1ccco1)c1cccc(NC(=O)c2ccccc2)c1` gave CYP2C19 inhib 38, CYP2C9 act 0.1, PostGolgi yeast -7, CYP2C19 act 0.6, CYP2C9 inh 93* and PostGolgi ctrl 9.
For Cc1ccc(C)c(Cn2cnc3c(cnn3C(C)(C)C)c2=O)c1 the results were CYP2C19 inhib 97*, CYP2C9 act 0.6, PostGolgi yeast 1, CYP2C19 act 0, CYP2C9 inh 35 and PostGolgi ctrl 21.
For COC(=O)c1cc2c(s1)CS(=O)C2 (stereo not given) the results were PostGolgi yeast -4 and PostGolgi ctrl 2.
O=C(COc1ccc(N2CC(C(=O)O)CC2=O)cc1)Nc1cccc(C(F)(F)F)c1 (stereo not given) was read as CYP2C19 inhib -4, CYP2C9 act 1.2, PostGolgi yeast 7, CYP2C19 act 1, CYP2C9 inh -20 and PostGolgi ctrl 3.
Cc1nn2c(-c3ccccc3)nnc2c2ccccc12 was read as CYP2C19 inhib 8, CYP2C9 act 0.8, PostGolgi yeast -1, CYP2C19 act 0.9, CYP2C9 inh 15 and PostGolgi ctrl 31*.
For O=[N+]([O-])c1ccc(Oc2cccc(F)c2)c2ccncc12 the results were CYP2C19 inhib 85*, CYP2C9 act 0.2, PostGolgi yeast 10, CYP2C19 act 0.1, CYP2C9 inh 83* and PostGolgi ctrl 38*.
For CN(C)c1nc(NS(=O)(=O)c2ccc(Cl)cc2)nc(N(C)C)n1 the results were CYP2C19 inhib 22, CYP2C9 act 0.7, PostGolgi yeast 4, CYP2C19 act 0.8, CYP2C9 inh 30 and PostGolgi ctrl -2.
`Cc1ccc(-n2c(=O)c3sccc3n(CC(=O)NCc3ccco3)c2=O)cc1F` gave CYP2C19 inhib -5, CYP2C9 act 0.9, PostGolgi yeast -7, CYP2C19 act 1.1, CYP2C9 inh 9 and PostGolgi ctrl -1.
For COc1cccc(CNC(=O)C2CCN(S(=O)(=O)c3cnc[nH]3)CC2)c1 the results were CYP2C19 inhib 29, CYP2C9 act 0.2, PostGolgi yeast 3, CYP2C19 act 0.7, CYP2C9 inh 76* and PostGolgi ctrl 5.
Cc1ccc(C)c(-n2c(SCC(=O)NCC3CCCO3)nnc2-c2ccoc2C)c1 (stereo not given) was read as CYP2C19 inhib -3, CYP2C9 act 0.8, PostGolgi yeast 1, CYP2C19 act 1, CYP2C9 inh 20 and PostGolgi ctrl 14.
`Cc1ccc2cc(C=C(C#N)C#N)c(N3CCCCC3)nc2c1` gave CYP2C19 inhib 6, CYP2C9 act 0.7, PostGolgi yeast -3, CYP2C19 act 0.9, CYP2C9 inh 26 and PostGolgi ctrl 36*.
